# Results reported in PubChem BioAssay AID651915 (Vanderbilt Specialized Chemistry Center, 2012).
# Active and inactive are the calls of the source. The rule behind the calls is not given here.
# Molecular target: Histone deacetylase 5 (Homo sapiens) (UniProt Q9UQL6)
# Experiment: inhibitors of recombinant human HDAC5 – biochemical, selectivity assay for E-cadherin restoration project, profiling panel (AID 651915)
# Chain of Histone deacetylase 5 (Homo sapiens) (Q9UQL6 whole entry, looked up): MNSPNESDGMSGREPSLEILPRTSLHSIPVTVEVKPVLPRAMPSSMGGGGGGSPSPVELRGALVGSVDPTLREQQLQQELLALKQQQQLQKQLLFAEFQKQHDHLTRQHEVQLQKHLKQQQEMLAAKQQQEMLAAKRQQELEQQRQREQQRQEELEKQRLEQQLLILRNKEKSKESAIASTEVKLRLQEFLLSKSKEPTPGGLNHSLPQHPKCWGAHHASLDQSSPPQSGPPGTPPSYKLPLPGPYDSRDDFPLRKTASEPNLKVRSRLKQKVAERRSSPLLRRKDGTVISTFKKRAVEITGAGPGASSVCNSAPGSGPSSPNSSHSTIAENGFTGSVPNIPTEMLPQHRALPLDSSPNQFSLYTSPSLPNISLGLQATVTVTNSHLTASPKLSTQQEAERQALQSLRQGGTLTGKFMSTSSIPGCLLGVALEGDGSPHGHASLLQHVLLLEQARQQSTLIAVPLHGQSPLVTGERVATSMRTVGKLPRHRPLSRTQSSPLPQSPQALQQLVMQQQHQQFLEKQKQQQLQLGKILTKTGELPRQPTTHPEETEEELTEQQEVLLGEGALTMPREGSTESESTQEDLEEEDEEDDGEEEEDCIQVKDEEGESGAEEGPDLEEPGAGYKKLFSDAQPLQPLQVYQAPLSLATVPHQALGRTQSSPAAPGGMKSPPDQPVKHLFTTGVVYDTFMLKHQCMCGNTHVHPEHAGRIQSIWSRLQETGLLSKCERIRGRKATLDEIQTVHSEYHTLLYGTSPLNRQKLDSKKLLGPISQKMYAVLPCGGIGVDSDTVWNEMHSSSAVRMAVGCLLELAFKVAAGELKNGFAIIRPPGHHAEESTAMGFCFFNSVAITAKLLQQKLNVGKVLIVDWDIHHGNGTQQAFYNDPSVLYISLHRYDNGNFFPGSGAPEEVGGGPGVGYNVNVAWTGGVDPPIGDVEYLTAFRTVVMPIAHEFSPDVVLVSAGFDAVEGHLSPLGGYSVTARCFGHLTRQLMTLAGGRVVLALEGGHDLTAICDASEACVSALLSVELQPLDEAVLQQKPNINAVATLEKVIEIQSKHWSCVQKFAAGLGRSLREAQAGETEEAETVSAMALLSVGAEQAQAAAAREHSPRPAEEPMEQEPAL
smiles,measurement,value
O=C(NCCCNC(=O)c1ccc[nH]c1=O)c1cc(-c2ccccc2)on1,outcome,inactive
